# In PubChem BioAssay AID434973 (Sanford-Burnham Center for Chemical Genomics, 2010):
# The whole screen tested about 330,000 compounds, of which about 4,900 (1.5%) were called active. What follows is part of a selection rich in actives, with near analogues and random picks from the rest. Unmarked numbers belong to inactive results.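 The calls were made as follows: active = inhibition above about 50% at the single test dose (limit read from the data); inactive = the rest.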
# Molecular target: Sentrin-specific protease 7 (Homo sapiens) (UniProt Q9BQF6)
# Assay: blockers of human SENP7 peptidase activity – biochemical, luminescence, uHTS, primary screen (AID 434973);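 also: plate controls were DMSO with enzyme for no effect and no enzyme buffer wells for full effect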
# Details: recombinant SENP7, Z-RLRGG-aminoluciferin luminescence, 40 min; at 5 µM; active compounds read high
row,SMILES,inhibition
1,CCOc1ccc(S(=O)(=O)Nc2ccncc2)c(C)c1C,-7.98%
2,COC(=O)CN1C(=O)[C@H]2[C@@H](/C=C/c3ccccc3)N3C(=O)CN(CC4CC4)C(=O)[C@@]3(Cc3ccccc3)[C@H]2C1=O,-16.2%
3,COc1ccc(OCC(O)CN(C)C(=O)C(C)Oc2ccccc2)cc1 (centres undefined),11.8%
4,Cc1ccccc1C(=O)N1CCN(c2ccc(NC(=O)c3cccs3)cc2)CC1,-2.29%
5,Cn1c(CCc2ccccc2)nnc1SCC(N)=O,0.317%
6,COc1ccc(/C=C2\CCc3ccccc3C2=O)c(OC)c1OC,-0.625%
7,Cc1nn(-c2ccccc2)c2c1c(C)c(CCC(=O)NCC1CCCO1)c(=O)n2C (centres undefined),-0.922%
8,CN1C(=O)/C(=C\c2cc(Br)cs2)c2ccccc21,80.9% (active)
9,O=C(CC(O)(C(F)(F)F)C(F)(F)F)Nc1ccc(Cl)c(Cl)c1,2.83%
10,COc1cccc(COC(=O)C2CCN(S(=O)(=O)c3ccc(Cl)cc3)CC2)c1OC,11.2%
11,Cc1ccc(S(=O)(=O)N2CCN(c3ncnc4ccccc34)CC2)cc1,0.743%
12,Brc1ccc2nc(N3CCCC3)sc2c1,93.4% (active)
13,O=C(CSc1nncn1-c1cccnc1)N1CCOCC1,5.85%
14,CCCC(CNC(=O)COC(=O)C1=NNC(=O)CC1)c1ccc(Cl)cc1Cl (centres undefined),-4.17%
15,O=c1c2c(nc3cc(-c4cccc(Cl)c4)[nH]n13)CCCC2,66.7% (active)
16,COc1ccc(C(=O)/C=C/Nc2ccccn2)cc1,99.2% (active)
17,Cc1cccc(NC(=O)c2ccc3nsnc3c2)c1C,2.56%
18,Cc1c(Cl)c([N+](=O)[O-])nn1CCCC(=O)NC(C)c1ccccc1 (centres undefined),-0.959%
19,Cc1ccc(CN2CCN(c3ncccn3)CC2)c(C)c1,-3.53%
20,Cc1ccc(S(=O)(=O)/N=S(\C)C(C)C)cc1 (centres undefined),-7.18%
21,CCc1ccc(NC(=O)COC(=O)c2cccs2)cc1,17.2%
22,O=C(Nc1ccc(Cl)cn1)c1ccc2c(c1)OCCO2,82.6% (active)
23,C/C(=N\Nc1nc2ccccc2[nH]1)c1cccs1,65.2% (active)
24,COc1ccc(C(CNCC(=O)Nc2ccccc2F)N(C)C)cc1 (centres undefined),2.72%
25,CN(C)c1nnnn1-c1ccc(Cl)cc1,-4.93%

row,SMILES,inhibition
1,Fc1ccc2nc(Nc3nc4c(s3)CCCC4)sc2c1,9.46%
2,Cc1cnc(C(=O)N2CCCC(N3CCN(c4ccccc4F)CC3)C2)cn1 (centres undefined),-6.9%
3,O=C1/C(=C/c2cccs2)SC(=S)N1C1CCS(=O)(=O)C1 (centres undefined),0.763%
4,O=C(Nc1cccc(-c2nnc(-c3ccccc3)o2)c1)C1CCCO1 (centres undefined),1.95%
5,CCC(=O)Nc1ccc(C(=O)Nc2cccc(OC)c2)cc1,56.2% (active)
6,O=C(Nc1cccc(NC(=O)c2cccc(F)c2)c1)c1ccccc1,-10.7%
7,CN(CC(=O)Nc1ccc(F)cc1)CC(=O)N1CCCCC1,4.6%
8,CC(=NCc1ccco1)c1c(C(F)(F)F)[nH]n(-c2nc3ccccc3s2)c1=O,98.9% (active)
9,COc1ccccc1N=C(C)C1=C(O)COC1=O,-4.17%
10,CCOC(=O)c1cnc2c(c(C)nn2CC)c1Cl,-8.37%
11,CN(C)CCCN(C(=O)c1ccc(S(=O)(=O)N2CCCCCC2)cc1)c1nc2cc3c(cc2s1)OCCO3,4.88%
12,Cc1nc(N2CCCCC2)sc1C=O,11.3%
13,O=C(Nc1ccccc1Cl)c1ccc2nsnc2c1,50.7% (active)
14,Cc1cc2oc(=O)cc(CN(C)Cc3ccc(OC(F)F)cc3)c2cc1Cl,5.95%
15,Cc1ccc(-c2nc3ccccc3[nH]2)cc1N,94.4% (active)
16,Cc1ccc(CN2CCN(/N=C/c3cccnc3)CC2)c(C)c1,4.31%
17,CCCCSCCCNC(=O)C1CCC(CNS(=O)(=O)c2ccc(NC(C)=O)cc2)CC1 (centres undefined),-1.73%
18,COc1ccc(S(=O)(=O)n2nc(C)c(S(=O)(=O)N3CCOCC3)c2C)cc1,-1.04%
19,O=C(c1ccc(S(=O)(=O)c2ccccc2)cc1)N1CCCCCC1,3.58%
20,CC(NC(=O)COC(=O)c1ccc2ccccc2n1)c1ccccc1 (centres undefined),-1.7%
21,COc1ccc([N+](=O)[O-])cc1-c1nc2ccccc2nc1-c1ccccc1,-0.763%
22,O=S(=O)(NCc1ccccc1Br)c1ccccc1Br,2.03%
23,CN(C)c1ccc(/C=C/C(=O)c2ccc(O)cc2)cc1[N+](=O)[O-],-14.8%
24,CC1CCCCC1NC(=O)COC(=O)Cc1ccc(Br)cc1 (centres undefined),0.5%
